This passage reports growth results from PubChem BioAssay (NCI).

This is part of a sample that, as a whole, favours compounds with a hit. Of some 83,000 tested, about 20% had one in any assay.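 The endpoint reported here, percent growth, reads 100 for growth as untreated, 0 for no net growth and -100 for all cells dead.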 Values without a mark were called inactive. Calls of active or inactive are those of the source.

The assay relates to SNB-19 CNS. The assay can be described thus: NCI-60 one-dose screen, 48 h (100 = growth as untreated, 0 = no growth, -100 = all killed). The settings on record: 10 µM unless noted. Here is the method:
Growth inhibition of the SNB-19 human tumor cell line is measured as a screen for anti-cancer activity. Cells are grown in 96 well plates and exposed to the test compound for 48 hours. Compounds are tested at a single concentration, which is 10^-5 M for most compounds. The reported endpoint is percent growth (GI% or GIPRCNT), where numbers from 0 - 100% represent growth inhibition, and numbers from -100% - 0 represent cell death. For example, a value of 40 represents 60% growth inhibition. A value of 0 means no net growth occurred over the course of the experiment. A value of -40 indicates 40% of cells at the beginning of the experiment died by the end of the experiment. A value of -100 means all cells are dead at the end of the experiment.
NCI-60 Human Tumor Cell Lines Screen was performed using the standard one-dose NCI protocol, which is described in more detail at https://dtp.cancer.gov/discovery_development/nci-60/default.htm.
Compounds with GIPRCNT values below 10 were considered active. Activity score was based on GIPRCNT using the following formula: […]
Score is 0 for GIPRCNT values of 100 or above, 50 for GIPRCNT values of 0, and 100 for GIPRCNT values of -100.
In the case of `Nc1ncnc(N)c1NC(=O)c1ccc(OCc2ccccc2)cc1`, the growth was 103%.

Take `O=c1c2cc(F)ccc2sc2c(Nc3ccncc3)nc3ccccc3c12`: the growth is 25.5%.

Regarding `Cc1ccc2cccc(Oc3ccc(Nc4ncnc5onc(-c6ccccc6)c45)cc3)c2n1`, the growth was 92.3%.

Take `CCc1ccc(CNCC(O)c2ccccc2)cc1` (stereo not given): the growth was 79.7%.

In the case of `COc1cc2nc(-c3cccc4cccnc34)nc(NC3CCN(Cc4ccccc4)CC3)c2cc1OC`, the growth is -78.2% (active).

With `O=C(CCN1C(=O)c2ccccc2C1=O)Nc1ccc(Cl)cc1`, the growth was 90.3%.

As to `COc1cc(C2C(C#N)=C(N)OC3=C2C(=O)c2ccccc2C3=O)cc(OC)c1OC` (stereo not given), the growth is 34.2%.

Regarding `COC(=O)c1c2c(c(C)[n+]([O-])c1C)C(=O)C=C(NCc1ccccc1)C2=O`, the growth is -11.4% (active).

As for `Cc1ccc(Cn2c(N3CCC(C(=O)NCc4cccs4)CC3)nc3ccccc32)cc1`, the growth is 112%.

In the case of `CCOC(=O)c1cc2c(n1Cc1ccccc1)-c1oncc1CCC2`, the growth is 88.1%.

Consider `COc1ccc(CCN2C(=O)CCSC2=S)cc1`, for which the growth was 84%.

`CCC(C)(C)C(=O)O[C@H]1C[C@@H](C)C=C2C=C[C@H](C)[C@H](CC[C@@H]3CC=CC(=O)O3)[C@H]21`: the growth was 84%.

In the case of `O=C1OC(c2ccccc2)(c2ccccc2)c2ccsc21`, the growth is 102%.

Consider `COc1nccc2cc3c(=O)n4c(cc5ccccc54)c(=O)n3c12`, for which the growth was 108%.

Turning to `CCCCN1CCN(c2ccc3nc(-c4ccc5nc(-c6ccc(OC)c(OC)c6)[nH]c5c4)[nH]c3c2)CC1`, the growth is 0.577% (active).

Regarding `CCCCCCn1c(=N)n(CC(O)COc2cccc(C)c2)c2ccccc21` (stereo not given), the growth was 12.6%.

In the case of `COc1ccc(C2=C(c3cccc(OC)c3)C(=O)c3ccc(C)nc3C2=O)cc1`, the growth is 43.9%.

Consider `COc1ccc(CN2CCCC(C(=O)c3ccc(C(F)(F)F)cc3)C2)c(O)c1` (stereo not given), for which the growth was 44.1%.

In the case of `O=C(Cc1ccccc1)NC(c1ccc(Cl)cc1)c1c(O)ccc2ccccc12` (stereo not given), the growth is 20.8%.

As to `COc1cc(/C=C/C(=O)c2c(C)nc3ccccc3c2/C=C/c2ccccc2)cc(OC)c1OC`, the growth is 1.12% (active).

Turning to `O=C(c1nc2ccccc2[nH]1)C1[C@@H](c2cccc(O)c2)C2CC3CCCCC3N2[C@@]12C(=O)Nc1cc(Cl)ccc12` (stereo not given in full), the growth was 42.4%.

Take `O=C1NC(=O)C(=Cc2cn(Cc3cn(Cc4ccc(Cl)cc4Cl)nn3)c3ccccc23)C(=O)N1`: the growth was 88.5%.

On to `CNCCNc1nc2ccccc2c2c(=O)c3cccc(C)c3sc12`, for which the growth is 53.2%.

Turning to `COc1ccc(/C=C/C(=O)c2c(C)nc3ccccc3c2/C=C/c2ccccc2)c(OC)c1`, the growth was 92.9%.

For the molecule `CC[C@@H](C)[C@H](NC(=O)Cn1cc(CNC(=O)[C@@H](NC(=O)OCc2ccccc2)C(C)C)nn1)C(=O)O`, the growth is 106%.

With `Cc1cc2c(c(C)c1Cl)C(=O)/C(=C/c1ccco1)O2`, the growth was 95.2%.

Take `O=c1oc2ccc(Br)cc2c(=O)n1-c1ccc(Cl)cc1F`: the growth is 17.7%.

Consider `O=C(Nc1ccc(Cl)cc1F)c1cc(F)ccc1O`, for which the growth was 22.8%.

`Cc1ccc(OCCCCCCNCCO)c(C)c1`: the growth was 14.5%.

As for `CN(C)c1ccc(/C=C/c2ccnc3c(O)cccc23)cc1`, the growth was 26.4%.

As for `CC(=O)Nc1nc2c(s1)CCc1c-2cn(S(=O)(=O)c2ccccc2)c1-c1ccccc1`, the growth was 93.6%.

Take `COc1ccc(C2C3=C(COC3=O)N(CCO)c3cc4c(cc32)OCCO4)cc1` (stereo not given): the growth is 81.2%.

For `COc1ccc(Cn2c(Br)c3c(c2-c2cc(OC)c(OC)c(OC)c2)CCc2sc(NC(=O)c4ccc(OC)cc4)nc2-3)cc1`, the growth was 98.5%.

For `CCOC(=O)c1cnc2c(C)cccc2c1Nc1ccc(C(C)=O)cc1`, the growth is 40.6%.

`COc1ccc(-c2cn[nH]c2-c2ccc(OC)c(O)c2)cc1`: the growth is 76.5%.

For `CC1CCCCN1CCCNC(=O)c1ccc2c(c1)sc1nc(-c3ccc(F)cc3)cn12` (stereo not given), the growth is 104%.

As for `O=C(Cn1cc(COc2ncnc3c2cnn3-c2ccccc2)nn1)Nc1cccc2ccccc12`, the growth was 88.4%.

Turning to `Cc1c(-c2csc(-n3nc(C(F)(F)F)cc3C(F)(F)F)n2)no[n+]1[O-]`, the growth was 94.1%.

In the case of `CCN(CC)CCNC(=O)C(Cl)=C1C(Cl)=C(Cl)C(Cl)=C1Cl`, the growth is 85.5%.

Turning to `COc1nc2c(c(=O)n1C)N=C1c3ccccc3C(=O)C1C(c1ccccc1)N2` (stereo not given), the growth is 91.7%.
